The record followed here is PubChem BioAssay (NCI).

Molecules are shown by their SMILES. The panel holds about 83,000 compounds, 20% with a hit somewhere; the sample as a whole holds those more often.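 96-well plates, one dose, 48 hours. Percent growth reported; active if below 10.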 Values without a mark were called inactive. Activity calls are given as the source filed them.

Holding throughout (assay): NCI-60 one-dose screen, 48 h (100 = growth as untreated, 0 = no growth, -100 = all killed)
The test system of test [1] is NCI-H226 lung. The settings on record: 10 µM.
Test [2] relates to NCI-H322M lung. Particulars: 10 µM unless noted.
Test [3] concerns HOP-62 NSCLC. Particulars: 10 µM unless noted.
Test [4] deals with NCI-H460 lung. Particulars: 10 µM unless noted.
The test system of test [5] is HOP-92 NSCLC. Particulars: 10 µM unless noted.
Test [6] deals with NCI-H522 lung. Particulars: 10 µM.
For test [7], the system named is A549/ATCC NSCLC. The settings on record: 10 µM unless noted.
For test [8], the system named is 786-0 renal. The settings on record: 10 µM unless noted.
For test [9], the system named is COLO 205 colon. Particulars: 10 µM unless noted.
The test system of test [10] is NCI-H23 lung. Particulars: 10 µM unless noted.

As for `OC[C@@H](O)[C@@H](O)CO`, the growth in [1] is 98.6%; in test [2], 105%; in test [3], 126%; in test [4], 107%; in test [5], 101%; in test [6], 96.6%. The growth in test [7] was 104%; in [8], 104%; in test [9], 111%.

On to `Cn1c(=O)c2c(-c3ccccc3F)n(-c3ccc4c(c3)OCO4)cc2n(C)c1=O`, for which the growth in test [10] is 95.2%; in [3] it was 102%; in [4] it was 99.4%; in [6] it was 91.5%; in test [7], 99.8%; in [8] it was 102%. Further, in [9], the growth was 106%.

Consider `CN1CCN(C)c2cncc(Br)c2C1=O`, for which the growth was 101% in [10]; 110% in [3]; 105% in test [4]; 91.8% in test [5]; 93.5% in [6]; 104% in test [7]. For the same compound, the growth in test [9] is 108%.

For the compound `CCOC(=O)c1sc(NC(=O)CN2CCC(Cc3ccccc3)CC2)nc1C`, the growth in test [10] is 96.2%; in test [3], 102%; in [4], 101%; in [6] it was 92.9%; in test [7], 104%; in test [8], 96.9%. Further, the growth in [9] is 97.1%.

As to `O=C(CCc1nnc2sc(/C=C\c3ccccc3)nn12)c1nc2ccccc2[nH]1`, the growth in test [10] was 73.4%; in [3], 75.8%; in [4], 96.7%; in test [5], 52.9%; in test [6], 95.1%; in test [7] it was 97.5%. The figures for the growth in test [8] and in test [9] were 89.7% and 90.7%, respectively.

Consider `CCCCc1ccc(NC(=O)C(F)(F)F)cc1`, for which the growth in test [10] was 106%; in test [3], 102%; in [4] it was 108%; in test [5], 104%; in test [6] it was 82%; in test [7], 102%. Further, the growth in [8] was 91.8%; in test [9], 107%.

As for `Fc1c[c-]c(-c2ccccn2)c(F)c1.Fc1c[c-]c(-c2ccccn2)c(F)c1.[Cl][Pt+].[Cl][Pt+].c1ccc([PH+](C[PH+](c2ccccc2)c2ccccc2)c2ccccc2)cc1`, the growth in test [10] was -6.3% (active); in test [3] it was 20.9%; in [4] it was 8.7% (active); in [5], 2.42% (active); in [7], 20.6%; in [8], 31.8%. Further, the growth in [9] was -65.2% (active).

In the case of `CC1=CN2C(=NC3=C(CCCC/C3=C\c3ccccc3)C2c2ccccc2)S1` (stereo unspecified), the growth is 101% in [10]; 103% in [3]; 107% in [4]; 108% in [7]; 105% in test [8]; 122% in test [9].

As for `O=c1onc(-c2ccccc2)c2ccccc12`, the growth is 104% in test [10]; 117% in [3]; 109% in test [4]; 109% in test [7]; 105% in test [8]; 119% in test [9].

With `CN1CCN(c2ccc3nc(-c4ccc5nc(-c6ccc(C(F)(F)F)cc6)[nH]c5c4)[nH]c3c2)CC1`, the growth was 68.2% in [10]; 30.9% in test [4]; 59.3% in test [5]; 64.1% in test [6]; 89.8% in test [7]; 69.6% in test [8].

Turning to `C=C[C@H]1C[C@@H]2C[C@@H]3[C@H]4C/C=C\C(=O)NCCCC5NC(=O)C(=C(O)/C=C/[C@@H]4CC(=O)[C@H]3[C@@H]2[C@H]1C)C5=O` (stereo partly specified), the growth was -8.31% (active) in test [10]; -82.3% (active) in test [3]; -69.4% (active) in [4]; -85.7% (active) in [5]; 46.4% in test [6]; -91% (active) in test [7]. Moreover, in test [9], the growth is -82.9% (active).

Turning to `Cc1cc(O)cc2c1[C@H]1CC[C@]3(C)[C@@H](O)CC[C@H]3[C@@H]1C=C2`, the growth was 90.5% in [10]; 74.5% in test [3]; 104% in [4]; 105% in [5]; 43.2% in [6]; 86.9% in [7]. For the same compound, the growth in test [8] was 99.5%; in test [9], 108%.

With `O=C1CC(c2ccsc2)c2snc(-c3ccc(Cl)cc3)c2N1` (stereo unspecified), the growth in test [10] is 35.9%; in [3] it was 37.2%; in test [4], 10.6%; in test [5], 51.1%; in test [7], 35.1%; in test [8] it was 39.6%. Besides, in test [9], the growth was -42.8% (active).

For the compound `O=C1c2cc(S(=O)(=O)O)ccc2C(=O)c2c1cccc2[N+](=O)[O-]`, the growth in test [1] was 111%; in test [2], 111%; in test [3], 117%; in test [4], 115%; in test [5], 110%; in [6], 96.6%. Also, the growth in test [7] is 98.6%; in test [8] it was 101%; in test [9], 108%.

Turning to `FC(F)(F)c1ccc2c(c1)n1cnnc1c1nncn21`, the growth in test [10] was 103%; in test [3], 113%; in test [4], 110%; in [5], 88.7%; in test [6] it was 97.1%; in [8], 101%. In addition, in test [9], the growth is 111%.

For `CCCCCn1c(=N)n(CC(O)COc2cccc(C)c2)c2ccccc21` (stereo unspecified), the growth in [10] is 7.8% (active); in test [3], 17.9%; in test [4], 0.388% (active); in test [7], 7.6% (active); in test [8], 32.6%; in [9], 87.2%.

On to `COc1ccc2nc(-n3nc(C)cc3C)c(-n3nc(C)cc3C)nc2c1`, for which the growth in test [10] was 97.1%; in test [3] it was 105%; in test [4], 108%; in test [6] it was 100%; in [7], 115%; in test [8], 105%. The growth in test [9] is 113%.

In the case of `O=C1CN2CCC1C/C2=C\c1ccnc2c(Cl)cccc12` (stereo unspecified), the growth in test [10] is 92.2%; in test [3], 82%; in test [4] it was 116%; in test [6], 88.9%; in test [7], 107%; in test [8], 103%. In test [9], the growth is 98%.

As for `c1ccc(-c2n(Cc3ccc4ccccc4n3)c3ccccc3[n+]2Cc2ccc3ccccc3n2)cc1`, the growth in test [10] was -5.45% (active); in test [3], -1.08% (active); in test [4], 1.2% (active); in [5] it was -18.8% (active); in [7] it was 13.7%; in test [8] it was 11.9%. Further, the growth in test [9] is -69.2% (active).

As to `CNc1ccc(Br)cc1-c1n[nH]c(=O)[nH]c1=O`, the growth in test [10] was 90.8%; in [3], 105%; in [4], 101%; in test [7], 112%; in test [8], 95%; in [9], 131%.

In the case of `FCOC(C(F)(F)F)C(F)(F)F`, the growth in [1] was 106%; in [2] it was 97.5%; in test [3], 114%; in test [4], 111%; in [5] it was 120%; in test [6] it was 96.6%. Also, the figures for the growth in test [7], in test [8] and in [9] were 99.1%, 97.7% and 117%, respectively.

As to `O=S(=O)(/N=C1C=C/C(=N\S(=O)(=O)c2ccccc2)c2ccccc2\1)c1ccccc1`, the growth in test [10] is 83.1%; in test [3], 90.2%; in test [4], 112%; in test [6], 85.9%; in test [7] it was 101%; in test [8] it was 115%. In addition, in test [9], the growth was 111%.

As to `COc1cccc(C2C3=C(COC3=O)N(CCO)c3cc4c(cc32)OCO4)c1` (stereo unspecified), the growth in test [1] is 51.6%; in [2], 48.9%; in [3], 30.4%; in test [4], 12.3%; in test [5] it was 65.7%; in test [6], -39.4% (active). Further, the growth in [7] is 25.9%; in test [8] it was 18.5%; in [9], -27.1% (active).

As to `Cc1ccc(S(=O)(=O)N2C/C(=C\c3cc(F)cc(F)c3)C(=O)/C(=C/c3cc(F)cc(F)c3)C2)cc1`, the growth is -21.6% (active) in [10]; -60% (active) in test [3]; 5.73% (active) in test [4]; 27.6% in [7]; -85.6% (active) in test [8]; 1.42% (active) in test [9].

Regarding `CCC12CCC3c4ccc(O)cc4CCC3C1CC(O)C2O` (stereo unspecified), the growth in test [10] was 68%; in [3] it was 83.2%; in [4], 88%; in test [5] it was 72.3%; in test [7], 61.7%; in [8] it was 92.5%.

For the compound `O=C1c2ccccc2C(=O)c2c(Nc3ccc(CCO)cc3)ccc(O)c21`, the growth in test [10] is 93.3%; in test [3], 107%; in test [4], 56%; in test [6], 71.5%; in test [7], 67.5%; in test [8], 104%. Moreover, the growth in [9] was 49.1%.

On to `O=C1OCC2=C1C(c1ccc3c(c1)OCO3)CC(=O)N2c1cccc(Cl)c1` (stereo unspecified), for which the growth is 90.2% in test [10]; 103% in test [3]; 108% in [4]; 92.9% in test [6]; 94.6% in test [7]; 110% in test [8]. For the same compound, in test [9], the growth was 105%.

With `N#Cc1c(-c2cccc(F)c2)cc(-c2ccc(Br)s2)[nH]c1=O`, the growth was 84.9% in test [10]; 72.2% in test [3]; 38.6% in test [4]; 59.4% in [7]; 96.3% in [8].

Consider `Nc1cc2[nH]c(=O)c3ccccc3c2cc1Br`, for which the growth was 70.5% in test [10]; 68.9% in [3]; 67.3% in test [4]; 90% in test [6]; 84.5% in test [7]; 104% in [8].

Take `COc1cccc(C2CC(=O)Nc3cc4c(cc32)CCC4)c1OC` (stereo unspecified): the growth in test [10] is 59%; in test [3], 60.5%; in test [4], 61.8%; in test [6] it was 60.9%; in [7], 47.8%; in test [8], 79.6%. For the same compound, in test [9], the growth was 50%.

For `O=C1CCC(N2Cc3c(C#CCCCNC(=O)c4cc5c(o4)C(=O)c4ccccc4C5=O)cccc3C2=O)C(=O)N1` (stereo unspecified), the growth is -80.1% (active) in test [10]; -82% (active) in test [4]; 52.3% in [5]; -61.2% (active) in [6]; 30% in test [7]; 49.7% in [8].

Regarding `COc1cc(-c2nc3ccccc3o2)cc(CN2CCN(c3ccccc3)CC2)c1O`, the growth was 37.8% in [10]; 51% in test [4]; 81.8% in test [5]; 30.2% in test [7]; 90.2% in test [8]; 117% in test [9].

In the case of `Cc1nn2c(-c3nc4ccc(Cl)cc4[nH]3)c(-c3ccc(F)cc3)nc2s1`, the growth in test [10] was 98.2%; in [3] it was 115%; in test [4] it was 97.5%; in test [5], 91%; in [6], 99.9%; in test [7], 80.1%. Moreover, the growth is 93.8% in test [8] and 108% in test [9].
